Source: ChEMBL document CHEMBL1961873, “Compounds: GSK PKIS; Assays: Nanosyn kinase panel” (2012)

Key:
[1] = target: CDK3/Cyclin E (Homo sapiens) (UniProt P24864+Q00526); conditions: at 1 µM;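 note: each figure is a mean percent inhibition of the CDK3/cyclin E complex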
[2] = target: Cyclin-dependent kinase 4 (Homo sapiens) (UniProt P11802); conditions: at 0.1 µM
[3] = target: Cyclin-dependent kinase 4 (Homo sapiens) (UniProt P11802); conditions: at 1 µM
[4] = target: Cyclin-dependent kinase 5 (Homo sapiens) (UniProt Q00535); conditions: at 0.1 µM
Sequence of Cyclin-dependent kinase 5 (Homo sapiens) (Q00535 whole entry, looked up): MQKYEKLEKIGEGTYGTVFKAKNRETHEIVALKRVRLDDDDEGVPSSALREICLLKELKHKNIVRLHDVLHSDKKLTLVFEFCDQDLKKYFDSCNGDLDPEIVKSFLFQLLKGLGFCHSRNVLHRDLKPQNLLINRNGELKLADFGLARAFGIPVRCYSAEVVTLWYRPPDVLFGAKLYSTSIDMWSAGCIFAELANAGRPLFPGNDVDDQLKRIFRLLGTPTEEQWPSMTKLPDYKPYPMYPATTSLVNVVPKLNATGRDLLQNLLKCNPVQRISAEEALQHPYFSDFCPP

[5] = target: Cyclin-dependent kinase 5 (Homo sapiens) (UniProt Q00535); conditions: at 1 µM
[6] = target: Cyclin-dependent kinase 6 (Homo sapiens) (UniProt Q00534); conditions: at 0.1 µM
Sequence of Cyclin-dependent kinase 6 (Homo sapiens) (Q00534 whole entry): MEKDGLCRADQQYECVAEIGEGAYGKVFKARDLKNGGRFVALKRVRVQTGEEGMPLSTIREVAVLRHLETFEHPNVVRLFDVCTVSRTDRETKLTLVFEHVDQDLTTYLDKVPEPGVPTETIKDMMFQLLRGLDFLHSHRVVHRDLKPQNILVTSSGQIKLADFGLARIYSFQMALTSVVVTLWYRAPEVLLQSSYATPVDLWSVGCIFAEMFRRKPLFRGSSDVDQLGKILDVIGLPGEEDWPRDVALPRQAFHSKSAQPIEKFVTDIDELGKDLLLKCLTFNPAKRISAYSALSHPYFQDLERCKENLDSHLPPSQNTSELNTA

[7] = target: Cyclin-dependent kinase 6 (Homo sapiens) (UniProt Q00534); conditions: at 1 µM
[8] = target: Dual specificity protein kinase CLK2 (Homo sapiens) (UniProt P49760); conditions: at 0.1 µM
Sequence of Dual specificity protein kinase CLK2 (Homo sapiens) (P49760 whole entry, looked up): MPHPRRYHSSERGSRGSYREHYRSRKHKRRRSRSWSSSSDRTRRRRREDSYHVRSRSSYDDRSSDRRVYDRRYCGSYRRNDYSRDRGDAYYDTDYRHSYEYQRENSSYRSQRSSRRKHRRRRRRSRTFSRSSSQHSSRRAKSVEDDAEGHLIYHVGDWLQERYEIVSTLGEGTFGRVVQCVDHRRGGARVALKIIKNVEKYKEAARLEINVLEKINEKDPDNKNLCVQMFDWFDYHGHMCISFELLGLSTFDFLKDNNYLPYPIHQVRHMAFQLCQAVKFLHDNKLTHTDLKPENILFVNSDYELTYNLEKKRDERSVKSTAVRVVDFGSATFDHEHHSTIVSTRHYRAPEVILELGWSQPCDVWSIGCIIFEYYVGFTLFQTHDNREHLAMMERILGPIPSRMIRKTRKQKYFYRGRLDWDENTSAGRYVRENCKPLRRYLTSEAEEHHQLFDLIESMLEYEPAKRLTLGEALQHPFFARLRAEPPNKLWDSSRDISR

[9] = target: Dual specificity protein kinase CLK2 (Homo sapiens) (UniProt P49760); conditions: at 1 µM
[10] = target: Dual specificity protein kinase CLK3 (Homo sapiens) (UniProt P49761); conditions: at 0.1 µM
Sequence of Dual specificity protein kinase CLK3 (Homo sapiens) (P49761 whole entry, looked up): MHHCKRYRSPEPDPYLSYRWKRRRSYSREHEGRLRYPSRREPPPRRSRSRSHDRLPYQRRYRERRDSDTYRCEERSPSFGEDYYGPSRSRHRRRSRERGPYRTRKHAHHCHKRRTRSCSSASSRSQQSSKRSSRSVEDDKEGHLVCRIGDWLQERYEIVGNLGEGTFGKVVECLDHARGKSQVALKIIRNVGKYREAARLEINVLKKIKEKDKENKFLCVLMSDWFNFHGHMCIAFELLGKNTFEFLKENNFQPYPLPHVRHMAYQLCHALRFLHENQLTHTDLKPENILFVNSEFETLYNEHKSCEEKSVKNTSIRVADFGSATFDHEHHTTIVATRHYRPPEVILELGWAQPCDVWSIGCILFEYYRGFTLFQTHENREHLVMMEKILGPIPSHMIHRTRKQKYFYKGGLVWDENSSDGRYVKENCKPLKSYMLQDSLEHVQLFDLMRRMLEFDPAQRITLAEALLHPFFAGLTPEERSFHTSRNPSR

[11] = target: Dual specificity protein kinase CLK3 (Homo sapiens) (UniProt P49761); conditions: at 1 µM
[12] = target: Dual specificity tyrosine-phosphorylation-regulated kinase 1A (Homo sapiens) (UniProt Q13627); conditions: at 0.1 µM
[13] = target: Dual specificity tyrosine-phosphorylation-regulated kinase 1A (Homo sapiens) (UniProt Q13627); conditions: at 1 µM
[14] = target: Dual specificity tyrosine-phosphorylation-regulated kinase 1B (Homo sapiens) (UniProt Q9Y463); conditions: at 0.1 µM
Sequence of Dual specificity tyrosine-phosphorylation-regulated kinase 1B (Homo sapiens) (Q9Y463 whole entry, looked up): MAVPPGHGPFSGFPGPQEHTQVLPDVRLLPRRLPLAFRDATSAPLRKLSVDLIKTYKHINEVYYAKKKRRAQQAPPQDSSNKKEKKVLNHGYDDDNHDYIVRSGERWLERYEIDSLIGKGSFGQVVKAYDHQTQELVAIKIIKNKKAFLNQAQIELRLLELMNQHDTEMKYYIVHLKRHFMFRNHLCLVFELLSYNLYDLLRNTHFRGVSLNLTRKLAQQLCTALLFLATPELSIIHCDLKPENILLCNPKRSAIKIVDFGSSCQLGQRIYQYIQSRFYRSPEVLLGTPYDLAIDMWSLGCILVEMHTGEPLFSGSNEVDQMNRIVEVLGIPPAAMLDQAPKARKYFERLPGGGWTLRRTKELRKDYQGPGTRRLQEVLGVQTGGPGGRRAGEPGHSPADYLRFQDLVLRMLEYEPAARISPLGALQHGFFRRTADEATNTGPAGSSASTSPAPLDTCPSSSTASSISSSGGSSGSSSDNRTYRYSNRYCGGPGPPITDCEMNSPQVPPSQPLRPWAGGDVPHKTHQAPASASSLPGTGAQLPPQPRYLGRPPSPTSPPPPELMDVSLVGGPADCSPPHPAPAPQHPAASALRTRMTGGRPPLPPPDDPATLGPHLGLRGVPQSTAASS

[15] = target: Dual specificity tyrosine-phosphorylation-regulated kinase 1B (Homo sapiens) (UniProt Q9Y463); conditions: at 1 µM
[16] = target: T1, Dual specificity tyrosine-phosphorylation-regulated kinase 2 (Homo sapiens) (UniProt Q92630); conditions: at 0.1 µM
T1 sequence (whole entry): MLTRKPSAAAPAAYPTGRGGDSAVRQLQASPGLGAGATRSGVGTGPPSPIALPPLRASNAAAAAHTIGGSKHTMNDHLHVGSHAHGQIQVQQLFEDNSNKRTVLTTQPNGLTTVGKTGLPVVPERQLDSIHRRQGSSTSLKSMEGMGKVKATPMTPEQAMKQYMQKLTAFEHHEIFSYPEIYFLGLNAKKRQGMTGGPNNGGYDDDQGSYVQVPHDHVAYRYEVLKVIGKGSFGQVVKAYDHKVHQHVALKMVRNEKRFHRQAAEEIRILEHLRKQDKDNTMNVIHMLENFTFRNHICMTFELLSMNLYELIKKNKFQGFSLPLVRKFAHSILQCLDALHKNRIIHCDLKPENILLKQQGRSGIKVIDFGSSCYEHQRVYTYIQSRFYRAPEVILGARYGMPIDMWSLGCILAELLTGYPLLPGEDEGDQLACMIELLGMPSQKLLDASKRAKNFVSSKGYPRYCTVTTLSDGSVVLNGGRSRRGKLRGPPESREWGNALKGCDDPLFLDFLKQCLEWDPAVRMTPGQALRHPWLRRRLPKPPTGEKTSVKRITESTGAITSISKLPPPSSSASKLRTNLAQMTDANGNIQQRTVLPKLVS

[17] = target: T1, Dual specificity tyrosine-phosphorylation-regulated kinase 2 (Homo sapiens); conditions: at 1 µM
[18] = target: Glycogen synthase kinase-3 alpha (Homo sapiens) (UniProt P49840); conditions: at 0.1 µM
Sequence of Glycogen synthase kinase-3 alpha (Homo sapiens) (P49840 2-483 limits assumed): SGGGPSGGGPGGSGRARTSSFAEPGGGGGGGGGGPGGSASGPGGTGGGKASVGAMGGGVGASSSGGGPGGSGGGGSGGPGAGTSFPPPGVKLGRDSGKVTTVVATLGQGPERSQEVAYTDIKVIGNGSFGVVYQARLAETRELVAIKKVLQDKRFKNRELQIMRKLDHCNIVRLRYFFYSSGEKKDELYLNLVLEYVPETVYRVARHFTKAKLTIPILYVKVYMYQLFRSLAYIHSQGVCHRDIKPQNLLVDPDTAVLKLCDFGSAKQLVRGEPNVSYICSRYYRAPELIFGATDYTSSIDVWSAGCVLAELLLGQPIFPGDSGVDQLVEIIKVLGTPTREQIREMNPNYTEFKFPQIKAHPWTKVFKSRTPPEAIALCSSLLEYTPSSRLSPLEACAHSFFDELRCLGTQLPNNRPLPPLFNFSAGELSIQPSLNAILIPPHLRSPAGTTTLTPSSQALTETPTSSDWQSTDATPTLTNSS

[19] = target: Glycogen synthase kinase-3 alpha (Homo sapiens) (UniProt P49840); conditions: at 1 µM
[20] = target: Glycogen synthase kinase-3 beta (Homo sapiens) (UniProt P49841); conditions: at 0.1 µM;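 note: values are mean percent inhibition of GSK3B activity, from the GSK Published Kinase Inhibitor Set (PKIS) screening dataset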
Sequence of Glycogen synthase kinase-3 beta (Homo sapiens) (P49841 whole entry, looked up): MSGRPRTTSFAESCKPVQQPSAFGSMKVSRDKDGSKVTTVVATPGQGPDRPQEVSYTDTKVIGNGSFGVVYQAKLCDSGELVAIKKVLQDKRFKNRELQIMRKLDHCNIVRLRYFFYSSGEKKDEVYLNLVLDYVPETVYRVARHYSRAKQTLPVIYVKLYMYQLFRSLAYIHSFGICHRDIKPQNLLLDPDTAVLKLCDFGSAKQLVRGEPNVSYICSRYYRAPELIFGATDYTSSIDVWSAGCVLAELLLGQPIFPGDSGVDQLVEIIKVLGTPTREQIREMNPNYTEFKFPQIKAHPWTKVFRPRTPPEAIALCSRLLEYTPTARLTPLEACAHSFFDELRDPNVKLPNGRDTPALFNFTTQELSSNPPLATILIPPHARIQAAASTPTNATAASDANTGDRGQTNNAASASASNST

Sequence of Cyclin-dependent kinase 4 (Homo sapiens) (P11802 whole entry): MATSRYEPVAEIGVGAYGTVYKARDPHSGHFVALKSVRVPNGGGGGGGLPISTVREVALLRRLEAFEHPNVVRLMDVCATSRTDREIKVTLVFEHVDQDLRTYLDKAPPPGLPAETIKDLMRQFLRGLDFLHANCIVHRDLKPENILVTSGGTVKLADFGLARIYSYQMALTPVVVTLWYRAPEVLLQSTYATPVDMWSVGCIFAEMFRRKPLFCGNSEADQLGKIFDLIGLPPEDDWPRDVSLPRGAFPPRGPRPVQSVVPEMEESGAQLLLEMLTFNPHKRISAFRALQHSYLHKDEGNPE
Sequence of CDK3/Cyclin E (Homo sapiens) (P24864 whole entry, looked up): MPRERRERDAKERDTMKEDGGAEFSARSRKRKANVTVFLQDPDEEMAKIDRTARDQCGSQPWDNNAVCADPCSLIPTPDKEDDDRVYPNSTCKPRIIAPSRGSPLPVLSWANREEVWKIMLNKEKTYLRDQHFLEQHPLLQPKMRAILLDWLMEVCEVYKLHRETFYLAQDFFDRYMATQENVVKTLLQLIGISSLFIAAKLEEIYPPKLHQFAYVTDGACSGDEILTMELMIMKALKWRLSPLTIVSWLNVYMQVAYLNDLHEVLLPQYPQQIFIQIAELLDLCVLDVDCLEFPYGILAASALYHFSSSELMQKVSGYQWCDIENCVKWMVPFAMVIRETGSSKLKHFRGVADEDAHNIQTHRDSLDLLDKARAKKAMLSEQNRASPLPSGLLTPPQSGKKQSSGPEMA
Sequence of CDK3/Cyclin E (Homo sapiens) (Q00526 whole entry, looked up): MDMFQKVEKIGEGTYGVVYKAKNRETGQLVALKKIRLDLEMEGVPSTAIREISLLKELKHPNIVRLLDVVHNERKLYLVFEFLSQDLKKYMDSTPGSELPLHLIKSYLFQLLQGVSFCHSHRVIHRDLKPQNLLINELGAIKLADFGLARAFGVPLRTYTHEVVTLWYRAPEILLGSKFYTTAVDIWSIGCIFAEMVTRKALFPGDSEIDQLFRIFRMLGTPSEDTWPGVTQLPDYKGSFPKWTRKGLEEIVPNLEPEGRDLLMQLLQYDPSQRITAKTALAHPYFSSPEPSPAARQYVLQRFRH

Question: For CCN1CCC(C(=O)Nc2n[nH]c3nnc(-c4cccc(F)c4F)cc23)CC1, which inhibition [1] is on record?
Answer: 16.7%

Question: And the inhibition [2]?
Answer: 5.92%

Question: And the inhibition [3]?
Answer: 36.6%

Question: What about the inhibition [4] of the same compound?
Answer: 2.96%

Question: What about the inhibition [5] of the same compound?
Answer: 14.1%

Question: And the inhibition [6]?
Answer: 5.64%

Question: And the inhibition [7]?
Answer: 28.9%

Question: And the inhibition [8]?
Answer: -0.21%

Question: What about the inhibition [9] of the same compound?
Answer: 2.56%

Question: And the inhibition [10]?
Answer: 1.25%

Question: What about the inhibition [11] of the same compound?
Answer: 0.77%

Question: And the inhibition [12]?
Answer: 14.4%

Question: And the inhibition [13]?
Answer: 61%

Question: What about the inhibition [14] of the same compound?
Answer: 12.9%

Question: What about the inhibition [15] of the same compound?
Answer: 54.3%

Question: And the inhibition [16]?
Answer: -0.03%

Question: What about the inhibition [17] of the same compound?
Answer: 2.26%

Question: And the inhibition [18]?
Answer: 85.3%

Question: And the inhibition [19]?
Answer: 89.9%

Question: And the inhibition [20]?
Answer: 80.9%

Question: What does the source list for NS(=O)(=O)c1ccc(N/N=C2\C(=O)Nc3cccc(CCc4ccncc4)c32)cc1?
Answer: inhibition [1]: 63.6%; inhibition [2]: 14%; inhibition [3]: 29.4%; inhibition [4]: 19.4%; inhibition [5]: 38.5%; inhibition [6]: 36.6%; inhibition [7]: 56.2%; inhibition [8]: 0.9%; inhibition [9]: 4.17%; inhibition [10]: 0.97%; inhibition [11]: 1.36%; inhibition [12]: 1.69%; inhibition [13]: 4.28%; inhibition [14]: 1.6%; inhibition [15]: 6.1%; inhibition [16]: -0.67%; inhibition [17]: -1.25%; inhibition [18]: 49.5%; inhibition [19]: 68%; inhibition [20]: 34.1%

Question: Which inhibition [1] does the source give for CCCNc1cccc(-n2ncc3c(N/N=C/c4ccncc4)ncnc32)c1 here?
Answer: 9.63%

Question: And the inhibition [2]?
Answer: 0.2%

Question: What about the inhibition [3] of the same compound?
Answer: 9.54%

Question: And the inhibition [4]?
Answer: 1.35%

Question: What about the inhibition [5] of the same compound?
Answer: 12.6%

Question: What about the inhibition [6] of the same compound?
Answer: 3.25%

Question: And the inhibition [7]?
Answer: 10.1%

Question: And the inhibition [8]?
Answer: 3.08%

Question: What about the inhibition [9] of the same compound?
Answer: 10.9%

Question: What about the inhibition [10] of the same compound?
Answer: 0.61%

Question: And the inhibition [11]?
Answer: 9.87%

Question: And the inhibition [12]?
Answer: 1.44%

Question: What about the inhibition [13] of the same compound?
Answer: 20.6%

Question: And the inhibition [14]?
Answer: 0.57%

Question: What about the inhibition [15] of the same compound?
Answer: 9.45%

Question: And the inhibition [16]?
Answer: 2.85%

Question: What about the inhibition [17] of the same compound?
Answer: 14.2%

Question: And the inhibition [18]?
Answer: 31.9%

Question: And the inhibition [19]?
Answer: 71.8%

Question: And the inhibition [20]?
Answer: 24%

Question: Which results are given for CC1=C(C(=O)Nc2ccc3[nH]nc(C)c3c2)C(c2ccc(C(F)(F)F)cc2)CC(=O)N1 (stereo not given)?
Answer: inhibition [1]: 1.51%; inhibition [2]: 4.22%; inhibition [3]: 7.29%; inhibition [4]: 2.58%; inhibition [5]: 6.22%; inhibition [6]: 7.14%; inhibition [7]: 10.2%; inhibition [8]: 1.85%; inhibition [9]: 9.04%; inhibition [10]: 2.28%; inhibition [11]: 14.1%; inhibition [12]: 2.93%; inhibition [13]: 7.46%; inhibition [14]: 1.73%; inhibition [15]: 4.23%; inhibition [16]: 2.28%; inhibition [17]: 3.97%; inhibition [18]: 6.5%; inhibition [19]: 10.8%; inhibition [20]: 6.08%

Question: Which results are given for NC(=O)c1ccc2c(-c3ccnc(NCCCO)n3)c(-c3ccc(F)cc3)nn2c1?
Answer: inhibition [1]: -1.28%; inhibition [2]: 3.3%; inhibition [3]: 4.76%; inhibition [4]: 0.91%; inhibition [5]: 0.98%; inhibition [6]: -6.31%; inhibition [7]: 1.97%; inhibition [8]: 2.88%; inhibition [9]: 2.32%; inhibition [10]: 0.97%; inhibition [11]: 2.71%; inhibition [12]: 7.25%; inhibition [13]: 8.12%; inhibition [14]: 5.14%; inhibition [15]: 5.25%; inhibition [16]: 3.28%; inhibition [17]: 5.26%; inhibition [18]: 3.74%; inhibition [19]: 19.6%; inhibition [20]: 7.03%

Question: Which inhibition [1] does the source give for CCn1c(-c2nonc2N)nc2cncc(C(=O)NCCNC)c21 here?
Answer: 0.12%

Question: And the inhibition [2]?
Answer: 1.73%

Question: And the inhibition [3]?
Answer: 3.94%

Question: And the inhibition [4]?
Answer: -0.65%

Question: What about the inhibition [5] of the same compound?
Answer: 0.97%

Question: What about the inhibition [6] of the same compound?
Answer: -0.66%

Question: What about the inhibition [7] of the same compound?
Answer: 1.38%

Question: What about the inhibition [8] of the same compound?
Answer: 1.2%

Question: What about the inhibition [9] of the same compound?
Answer: 10.5%

Question: What about the inhibition [10] of the same compound?
Answer: -2.71%

Question: And the inhibition [11]?
Answer: 9.74%

Question: And the inhibition [12]?
Answer: 20.8%

Question: What about the inhibition [13] of the same compound?
Answer: 72.4%

Question: And the inhibition [14]?
Answer: 9.71%

Question: What about the inhibition [15] of the same compound?
Answer: 54.7%

Question: And the inhibition [16]?
Answer: 7.99%

Question: What about the inhibition [17] of the same compound?
Answer: 37.2%

Question: And the inhibition [18]?
Answer: 10.2%

Question: What about the inhibition [19] of the same compound?
Answer: 49.7%

Question: What about the inhibition [20] of the same compound?
Answer: 6.83%
